PubChem BioAssay (NCATS)
Records with an inconclusive call do not appear. The source made the active and inactive calls. Calls follow the shape of the dose curve; as a rule, active = well fitted inhibition curve with a large enough effect; inconclusive = small, poorly fitted or top-dose-only effect; inactive = flat fitted curve, though single readings scatter. Where a SMILES comes first, the peptide text is derived from it. The star is where a group is joined. Hexanoyl = CCCCCC(=O)*

Test: P-glycoprotein substrates identified in KB-8-5-11 adenocarcinoma cell line, qHTS therapeutic library screen (AID 1346987); also: nearly all actives have a fitted effect of over 65% in size
Settings: KB-8-5-11 (P-gp overexpressing) viability, CellTiter-Glo, 72 h; series mostly up to 44.5 µM; activity change, negative = cytotoxicity: at the top concentration
How it was run: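 Luminescence from CellTiter-Glo, read 5 min after addition, quantified survival of KB-8-5-11 (P-gp-overexpressing) cells exposed to compounds for 72 h. AC50 was derived from concentration-response curves.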
% is scaled to controls: 0 for no effect and ±100 for the full control effect.

Row | Compound | activity change, negative = cytotoxicity | outcome
1 | CCC(C)/C=C(C)/C=C/C1=CC2=C(Cl)C(=O)C(C)(OC(C)=O)C(=O)C2=CN1C(CC(=O)O)C(=O)O (stereo unspecified) | 2.01% [at 17.3 µM] (inactive) | 
2 | CC1=C(CCC(C)O[C@@H]2O[C@H](CO)[C@@H](O)[C@H](O)[C@H]2O)C(C)(C)CC(O)C1 (stereo partly specified) | 3.82% (inactive) | 
3 | CC1(CO)CCCC2(C)C1C(OC(=O)c1ccccc1)CC1C(=O)OCC12O (stereo unspecified) |  | inactive
4 | C=C(C(=O)O)C1CC(O)C2(C)CCCC(C)(O)C2C1 (stereo unspecified) |  | inactive
5 | COc1cc(O)cc(C)c1C(=O)O[C@H]1[C@@H](O)[C@@H](n2ccc(=O)[nH]c2=O)O[C@@H]1CO |  | inactive [at 17.3 µM]
6 | C/C=C(\C)C(=O)OC1C2(O)CC3=C4CC(=O)OC(c5ccoc5)C4(C)CCC3C(C)(C2=O)C(C(OC(C)=O)C(=O)OC)C1(C)C (stereo unspecified) | -6.33% [at 17.3 µM] (inactive) | 
7 | Cc1ccc(-c2c(-c3nn(C)c4ncnc(N5CC[C@H](N6CCCCC6)C5)c34)cnn2C)cc1 | 0.644% (inactive) | 
8 | CC(=O)OC1CCC2(C)C(CCC3(C)C2CC=C2C4CC(C)(C)CCC4(C)CCC23C)C1(C)C(=O)O (stereo unspecified) | 0.336% [at 17.3 µM] (inactive) | 
9 | CC1(C)C2CC[C@@]34CC(CC[C@H]3[C@]2(C)CC[C@@H]1O[C@@H]1O[C@H](CO)[C@@H](O)[C@H](O)[C@H]1O)[C@](C)(O)C4 (stereo partly specified) |  | inactive [at 17.3 µM]
10 | CC1(C)CC[C@]2(C(=O)O[C@@H]3O[C@H](CO[C@@H]4O[C@H](CO)[C@@H](O)[C@H](O)[C@H]4O)[C@@H](O)[C@H](O[C@@H]4O[C@H](CO)[C@@H](O)[C@H](O)[C@H]4O)[C@H]3O)[C@H](O)C[C@]3(C)C(=CCC4[C@@]5(C)CC[C@H](O[C@@H]6OC[C@@H](O)[C@H](O)[C@H]6O)[C@@](C)(C(=O)O)C5CC[C@]43C)[C@@H]2C1 (stereo partly specified) |  | inactive [at 9.29 µM]
11 | O=C(Nc1cc(-c2ccccc2)nn1-c1ccccc1)c1ccc([N+](=O)[O-])cc1 | -5.61% (inactive) | 
12 | C=C1CCC[C@]2(C)CC[C@@](O)(C(=C)C(=O)O)C[C@@H]12 | -12.1% (inactive) | 
13 | CC1=CC2=C(C)C(=O)C(C)(O)C(O)C2CO1 (stereo unspecified) | 1.72% (inactive) | 
14 | COc1ccc(N2CCN(CCCNC(=O)Cn3c(=O)c4cccn4c4c(C)ccnc43)CC2)cc1 | -13.1% (inactive) | 
15 | Cc1cc(Cn2cnc3c2CC(C(=O)O)N(C(=O)C(c2ccccc2)c2ccccc2)C3)ccc1N(C)C (stereo unspecified) | 7.83% (inactive) | 
16 | CCC1OC(=O)C(C)CC(C)C(=O)/C(C)=C/C(C)C(=O)/C=C/C1(C)O (stereo unspecified) | 8.17% (inactive) | 

Row | Compound | activity change, negative = cytotoxicity | outcome
17 | COc1cc([C@@H](O[C@@H]2O[C@H](CO)[C@@H](O)[C@H](O)[C@H]2O)[C@@H]2CO[C@H](c3ccc(O)c(OC)c3)[C@H]2CO)ccc1O | 5.88% [at 17.3 µM] (inactive) | 
18 | COC(=O)C1=C[C@@H](O)[C@@H](O)[C@H](O[C@@H]2O[C@H](CO)[C@@H](O)[C@H](O)[C@H]2OC(=O)/C=C/c2ccccc2)C1 | 2.09% [at 17.3 µM] (inactive) | 
19 | CC(C)c1ccc2c(c1)C(=O)CC1C(C)(C(=O)O)CCCC21C (stereo unspecified) | 1.21% (inactive) | 
20 | C=C1CC2C3(C)C=CC(=O)OC(C)(C)C3CC(OC(C)=O)C2(C)C2C(=O)OC(C)C(=O)C12C (stereo unspecified) | 0.368% [at 17.3 µM] (inactive) | 
21 | COc1cc(CO)cc(OC)c1O[C@@H]1O[C@H](CO)[C@@H](O)[C@H](O)[C@H]1O |  | inactive
22 | C=CC1(C)CC=C2C(CCC3C(C)(C(=O)O)CCCC23C)C1 (stereo unspecified) |  | inactive
23 | C=C1C2(C)CC3C4(C)OC(C5OC56C4=CC(=O)OC6(C)C)C3(C)C13C(=O)OC(C)C3(O)C2=O (stereo unspecified) | 4.6% [at 17.3 µM] (inactive) | 
24 | O=C(O)c1cc(O[C@@H]2O[C@H](CO)[C@@H](O)[C@H](O)[C@H]2O)ccc1O |  | inactive
25 | CC1=C2CC3C(CCC3(C)O)C(C)(O)CC2OC1=O (stereo unspecified) | -3.5% (inactive) | 
26 | CC(C)C1(O)C=C2C(=O)CC3C(C)(C(=O)O)CCCC3(C)C2CC1 (stereo unspecified) | 3.7% (inactive) | 
27 | CCCCCC(=O)N1CCC[C@H]1C(=O)N[C@@H](Cc1ccc(O)cc1)C(=O)OC (Hexanoyl-Pro-Tyr-OMe) | -8.17% (inactive) | 
28 | CC12CC(c3ccoc3)OC(=O)C1CCC1(C)C2CCC(O)C1(C)O (stereo unspecified) | -0.382% (inactive) | 
29 | C[C@@H]1O[C@@H](O[C@H]2[C@H](O)[C@@H](O)[C@H](OC(=O)[C@]34CCC(C)(C)C[C@H]3C3=CCC5[C@@]6(C)CC[C@H](O[C@@H]7O[C@H](C(=O)O)[C@@H](O)[C@H](O)[C@H]7O)C(C)(C)C6CC[C@@]5(C)[C@]3(C)CC4)O[C@@H]2CO)[C@H](O)[C@H](O)[C@H]1O (stereo partly specified) |  | inactive [at 9.29 µM]
30 | CC(C)(O)C1CCC2(C)CCCC(C)(O)C2C1 (stereo unspecified) | 7.4% (inactive) | 
31 | CC(C)(O)/C=C/C(=O)[C@](C)(O)[C@H]1[C@H](O)C[C@@]2(C)[C@@H]3CC=C4[C@@H](C=C(O[C@@H]5O[C@H](CO)[C@@H](O)[C@H](O)[C@H]5O)C(=O)C4(C)C)[C@]3(C)C(=O)C[C@]12C | 2.34% [at 17.3 µM] (inactive) | 
